Records with an inconclusive call do not appear. The source made the active and inactive calls. How the source made its calls, unless noted: active means hit-call score of the fitted dose curve at least 0.9, where 1 is the maximum; inactive means score below 0.9.
Tests used:
[1] = IUF_NPC3_neuronal_differentiation_120hr: Leibniz Research Institute for Environmental Medicine (IUF) 120-hour Neuronal Differentiation Assay (NPC3) (AID 2284301)
How it was run: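 Value is percent TUBB3-positive neurons among Hoechst-stained nuclei in the migration area, scored by trained CNN after 120 h differentiation. Primary hNPC spheres on poly-D-lysine/laminin, N2 medium, continuous dosing from day 0, half-refeed day 3; DMSO reference.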

[2] = IUF_NPC4_neurite_length_120hr: Leibniz Research Institute for Environmental Medicine (IUF) 120-hour Neuronal Morphology Assay for Neurite Length (NPC4) (AID 2284302)
How it was run: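 Neurite length, the mean in um across TUBB3-stained neurons, is derived by skeletonization of high-content images after 120 h differentiation. Compound exposure, 7 concentrations plus solvent control, ran from plating of hNPC spheres on poly-D-lysine/laminin, with medium half-replaced on day 3.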

[3] = IUF_NPC4_neurite_area_120hr: Leibniz Research Institute for Environmental Medicine (IUF) 120-hour Neuronal Morphology Assay for Neurite Area (NPC4) (AID 2284305; active means hit-call score of the fitted dose curve at least 0.9, where 1 is the maximum)
Description: IUF_NPC2-5 is a cell-based, multiplexed assay that uses hNPC, a human primary neural progenitor cells, with measurements taken at 72 or 120 hours after chemical dosing in a 96-well plate. Human neural progenitor cells (hNPC) are generated from human fetal brain cortex at gestational week (GW) 16-19. In the neural progenitor cell migration and differentiation assay (NPC2-5), hNPCs grown as spheres are plated on an extracellular matrix and migrate and differentiate out of the sphere core. The processes radial glia migration, neuronal and oligodendrocyte migration as well as neuronal differentiation, neuronal morphology and oligodendrocyte differentiation are studied using automated phase contrast imaging and automated fluorescence imaging in combination with high content image analysis. In parallel, the cell viability is assessed using an alamar blue viability assay and the cytotoxicity using a lactate dehydrogenase dependent membrane integrity assay.IUF_NPC4_neurite_area_120hr is one of 12 assay components measured from the IUF_NPC2-5 assay. […]
Culture protocol: After the cell expansion period the cells are cultured for up to four weeks in which they are passaged every week as described in 3.6. […] The plates are scanned using an automated high content imaging device and all nuclei and their positions are determined automatically based on their intensity and size. […]

[4] = IUF_NPC2-5_cytotoxicity_72hr: Cytotoxicity Assessment at 72 hours in the Leibniz Research Institute for Environmental Medicine (IUF) Neural Progenitor Cell Migration and Differentiation Assay for Cytotoxicity (NPC2-5) (AID 2284306; active means hit-call score of the fitted dose curve at least 0.9, where 1 is the maximum;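 further: LDH release into supernatant measured by resorufin fluorescence marking membrane damage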)
How it was run: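 Membrane-integrity cytotoxicity at 72 h, read as LDH-driven resorufin fluorescence in supernatant. hNPC spheres from fetal cortex differentiate on coated plates in N2 medium, 37C, 5% CO2; seven serial compound concentrations plus solvent control (DMSO ≤0.1%).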

[5] = IUF_NPC2-5_cytotoxicity_120hr: Cytotoxicity Assessment at 120 hours in the Leibniz Research Institute for Environmental Medicine (IUF) Neural Progenitor Cell Migration and Differentiation Assay (NPC2-5) (AID 2284307; active means hit-call score of the fitted dose curve at least 0.9, where 1 is the maximum)
How it was run: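 Fluorescence (RFU) from LDH-driven resazurin reduction in medium supernatants measured loss of membrane integrity after 120 h of compound exposure of differentiating primary human neural progenitor spheres on an extracellular matrix.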

[6] = IUF_NPC2-5_cell_number_120hr: Cell Number Assessment at 120 hours in the Leibniz Research Institute for Environmental Medicine (IUF) Neural Progenitor Cell Migration and Differentiation Assay (NPC2-5) (AID 2284308);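 further: count of Hoechst-stained nuclei in migration zone around plated human neural progenitor spheres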
How it was run: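 Cell number is taken as all Hoechst-positive nuclei detected in the area into which cells migrate out of the sphere, scored at 120 h and referenced to DMSO solvent control, which was kept at no more than 0.1%.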

[7] = IUF_NPC2-5_viability_120hr: Viability Assessment at 120 hours in the Leibniz Research Institute for Environmental Medicine (IUF) Neural Progenitor Cell Migration and Differentiation Assay (NPC2-5) (AID 2284312)
How it was run: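 Alamar blue resorufin fluorescence read after 5 days of differentiation, with compound present from day 0 and replenished at day 3. Primary hNPC spheres on laminin-coated plates, 37C; seven concentrations plus solvent control, fitted against DMSO.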

[8] = IUF_NPC5_oligodendrocyte_differentiation_120hr: Leibniz Research Institute for Environmental Medicine (IUF) 120-hour Oligodendrocyte Differentiation Assay (NPC5) (AID 2284304; active means hit-call score of the fitted dose curve at least 0.9, where 1 is the maximum;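 further: share of O4-positive cells among Hoechst nuclei found by CNN image analysis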)
How it was run: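 Human primary NPC neurospheres migrating and differentiating on laminin for 120 h under continuous compound exposure (serial dilution, solvent control). Endpoint: percent O4+ oligodendrocytes among Hoechst nuclei, detected by CNN image analysis, with DMSO as negative control.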

SMILES | outcome [1] | outcome [2] | outcome [3] | outcome [4] | outcome [5] | outcome [6] | outcome [7] | AC50 [8]
OC[C@@H](O)[C@@H](O)[C@H](O)[C@@H](O)CO | inactive | inactive | inactive | inactive | inactive | inactive | inactive | –
CC(CCl)OP(=O)(OC(C)CCl)OC(C)CCl (stereo not given) | inactive | inactive | inactive | inactive | inactive | inactive | inactive | 5.43 µM (active)
